# Records with an inconclusive call do not appear. A structure can be active in one record and inactive in another. Calls of active or inactive are those of the source. The calls were made as follows: active = hit-call score of the fitted dose curve at least 0.9, where 1 is the maximum; inconclusive = response in the unintended direction; inactive = score below 0.9.
# Tests used:
# [1] = NVS_GPCR_bNPY_NonSelective: NovaScreen (NVS) G Protein-Coupled Receptor Assay for bovine Neuropeptide Y (NPY) Receptor, Non-selective Binding (AID 2283245)
# In short: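 Displacement of radioligand from bovine hippocampal membrane receptors, read by filtration and scintillation counting after 1 hour. Concentration-response to a top of 50 uM followed a 25 uM duplicate primary screen. Loss of signal versus DMSO.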
# [2] = system: guinea pig Muscarinic, Peripheral (Mperiperal) Receptor, Non-selective Binding, gene 100379235; test: NVS_GPCR_gMPeripheral_NonSelective: NovaScreen (NVS) G Protein-Coupled Receptor Assay for guinea pig Muscarinic, Peripheral (Mperiperal) Receptor, Non-selective Binding (AID 2283250)
# In short: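 Screened in duplicate at 25 uM, hits retested in concentration series to 50 uM max, using bladder membrane radioligand displacement from guinea pig. Filtration and scintillation counting 1 h post-dose, fitted relative to DMSO.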
# [3] = target: human Serotonin, 5-Hydroxytryptamine Receptor 2A (5HT2A), HTR2A (gene 3356) (UniProt P28223); test: NVS_GPCR_h5HT2A: NovaScreen (NVS) G Protein-Coupled Receptor Assay for human Serotonin, 5-Hydroxytryptamine Receptor 2A (5HT2A) (AID 2283249)
# Chain of human Serotonin, 5-Hydroxytryptamine Receptor 2A (5HT2A), HTR2A (gene 3356) (P28223 whole entry, looked up): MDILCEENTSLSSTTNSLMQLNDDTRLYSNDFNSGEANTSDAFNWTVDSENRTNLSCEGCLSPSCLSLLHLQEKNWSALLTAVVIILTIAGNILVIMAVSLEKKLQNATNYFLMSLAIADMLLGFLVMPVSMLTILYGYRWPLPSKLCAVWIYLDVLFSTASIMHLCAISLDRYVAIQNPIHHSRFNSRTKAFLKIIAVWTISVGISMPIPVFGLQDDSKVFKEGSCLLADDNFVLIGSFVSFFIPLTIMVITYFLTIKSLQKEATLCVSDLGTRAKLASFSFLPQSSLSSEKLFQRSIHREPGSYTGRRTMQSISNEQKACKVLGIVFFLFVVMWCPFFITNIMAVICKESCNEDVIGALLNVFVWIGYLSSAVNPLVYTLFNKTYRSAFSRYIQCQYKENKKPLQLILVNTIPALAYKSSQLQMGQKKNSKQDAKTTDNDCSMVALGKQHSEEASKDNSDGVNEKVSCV
# In short: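 Radioligand displacement on human cortex tissue extract, counted by filtration and scintillation 1.5 h post-dosing. Initial single-concentration screen at 25 uM in duplicate, concentration series in follow-up; DMSO as baseline.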
# [4] = target: human Serotonin, 5-Hydroxytryptamine Receptor 6 (5HT6), HTR6 (gene 3362) (UniProt P50406); test: NVS_GPCR_h5HT6: NovaScreen (NVS) G Protein-Coupled Receptor Assay for human Serotonin, 5-Hydroxytryptamine Receptor 6 (5HT6) (AID 2283253)
# Chain of human Serotonin, 5-Hydroxytryptamine Receptor 6 (5HT6), HTR6 (gene 3362) (P50406 whole entry, looked up): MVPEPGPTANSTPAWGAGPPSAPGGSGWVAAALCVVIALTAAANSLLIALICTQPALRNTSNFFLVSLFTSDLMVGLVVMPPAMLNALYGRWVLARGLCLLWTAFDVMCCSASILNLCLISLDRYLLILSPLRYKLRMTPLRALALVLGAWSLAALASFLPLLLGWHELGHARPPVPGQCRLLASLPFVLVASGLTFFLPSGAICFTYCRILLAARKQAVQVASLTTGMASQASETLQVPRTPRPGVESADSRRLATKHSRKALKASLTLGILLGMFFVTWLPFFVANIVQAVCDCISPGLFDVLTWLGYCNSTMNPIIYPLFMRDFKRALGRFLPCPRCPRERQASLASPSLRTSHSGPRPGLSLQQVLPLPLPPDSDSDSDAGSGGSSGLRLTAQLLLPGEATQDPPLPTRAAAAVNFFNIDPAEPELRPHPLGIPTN
# In short: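 Filter scintillation counting of radioligand displacement from HEK293-expressed 5HT6, 1 hour post-dose, with loss of signal relative to DMSO. Single 25 uM duplicates first, with concentration series for confirmation.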
# [5] = target: Beta-2 adrenergic receptor (Homo sapiens) (UniProt P07550); test: NVS_GPCR_hAdrb2: NovaScreen (NVS) G Protein-Coupled Receptor Assay for human Adrenergic, Beta 2 Receptor (Adrb2) (AID 2283261)
# Chain of Beta-2 adrenergic receptor (Homo sapiens) (P07550 whole entry, looked up): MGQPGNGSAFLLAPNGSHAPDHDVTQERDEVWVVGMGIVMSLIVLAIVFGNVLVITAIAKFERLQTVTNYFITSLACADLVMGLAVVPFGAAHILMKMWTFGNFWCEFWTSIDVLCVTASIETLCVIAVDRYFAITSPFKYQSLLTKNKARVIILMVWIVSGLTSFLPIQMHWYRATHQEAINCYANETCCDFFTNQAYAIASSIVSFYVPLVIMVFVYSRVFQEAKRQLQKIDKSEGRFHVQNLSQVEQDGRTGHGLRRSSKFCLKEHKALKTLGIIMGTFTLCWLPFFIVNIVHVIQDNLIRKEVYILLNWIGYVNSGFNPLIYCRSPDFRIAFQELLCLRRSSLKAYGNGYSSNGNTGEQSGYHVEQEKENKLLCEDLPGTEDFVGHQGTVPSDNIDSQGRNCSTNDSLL
# In short: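 Compounds screened in duplicate at 25 uM, then actives in concentration series. Human beta-2 receptor from CHO material, cell-free; radioligand displacement after 1 h measured by filtration and scintillation against DMSO baseline.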
# [6] = target: human Adrenergic, Beta 3 Receptor (Adrb3), ADRB3 (gene 155) (UniProt P13945); test: NVS_GPCR_hAdrb3: NovaScreen (NVS) G Protein-Coupled Receptor Assay for human Adrenergic, Beta 3 Receptor (Adrb3) (AID 2283262)
# Chain of human Adrenergic, Beta 3 Receptor (Adrb3), ADRB3 (gene 155) (P13945 whole entry, looked up): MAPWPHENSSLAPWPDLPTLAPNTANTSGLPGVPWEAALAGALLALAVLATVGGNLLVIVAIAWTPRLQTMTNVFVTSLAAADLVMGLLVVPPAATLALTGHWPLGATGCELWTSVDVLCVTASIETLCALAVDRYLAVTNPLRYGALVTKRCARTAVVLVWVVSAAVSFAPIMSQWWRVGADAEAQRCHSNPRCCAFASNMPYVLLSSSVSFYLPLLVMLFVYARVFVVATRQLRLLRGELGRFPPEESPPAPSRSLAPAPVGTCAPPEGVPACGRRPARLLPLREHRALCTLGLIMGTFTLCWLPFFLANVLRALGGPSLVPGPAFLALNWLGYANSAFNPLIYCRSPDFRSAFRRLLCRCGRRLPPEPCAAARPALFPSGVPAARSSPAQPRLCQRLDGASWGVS
# In short: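 A cell-free filter binding assay read by scintillation counting, with displacement of a specific radioligand measured after 1 hour. The receptor source was SK-N-MC extracts (cells pretreated with isoproterenol and 8-bromo-cAMP). Compounds were first tested at 25 uM in duplicate and then in concentration series.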
structure (smiles),measurement,setting,value
CCCCNC(=O)OCC#CI,AC50,[1],4.96 µM (active)
same,outcome,[1],inactive
same,outcome,[2],inactive
Fc1ccc(Oc2ccnc3cc(Cl)cc(Cl)c23)cc1,outcome,[3],inactive
CCNc1nc(Cl)nc(NCC)n1,outcome,[3],inactive
CO/C=C(/C(=O)OC)c1ccccc1Oc1cc(Oc2ccccc2C#N)ncn1,outcome,[2],inactive
CN(C)C(=S)SSC(=S)N(C)C,AC50,[4],5.18 µM (active)
OC(c1ccc(Cl)cc1)(c1cncnc1)c1ccccc1Cl (stereo unspecified),AC50,[4],8.03 µM (active)
same,outcome,[5],inactive
COc1ccc(C(c2ccc(OC)cc2)C(Cl)(Cl)Cl)cc1,outcome,[5],inactive
O=C(Nc1ccccc1)Nc1ccnc(Cl)c1,outcome,[6],inactive

# — PubChem BioAssay (EPA / NIEHS)
